Laboratory results from PubChem BioAssay AID488969 (Vanderbilt High Throughput Screening Facility, 2010).
Whole data set: some 110,000 compounds, median “z-score” near -0.1, cut for the highest 2% near 2. The sample as a whole holds a higher share of the highest values than the screen did. Active and inactive are the calls of the source.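 The calls were made as follows: active = z-score in the third read window above 3 or below -3; inactive = the rest.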

Target: Metabotropic glutamate receptor 8 (Rattus norvegicus) (UniProt P70579)
Assay: rat mGluR8 modulators via GIRK flux, primary screen, cell-based, thallium flux, HTS (AID 488969)
Details: HEK293 rat mGluR8, GIRK (G protein-gated inwardly rectifying potassium channel) thallium flux, FluoZin2; at 10 µM; stronger effect = higher value; submaximal glutamate (EC20) added with thallium

Chain of Metabotropic glutamate receptor 8 (Rattus norvegicus) (P70579 whole entry, looked up): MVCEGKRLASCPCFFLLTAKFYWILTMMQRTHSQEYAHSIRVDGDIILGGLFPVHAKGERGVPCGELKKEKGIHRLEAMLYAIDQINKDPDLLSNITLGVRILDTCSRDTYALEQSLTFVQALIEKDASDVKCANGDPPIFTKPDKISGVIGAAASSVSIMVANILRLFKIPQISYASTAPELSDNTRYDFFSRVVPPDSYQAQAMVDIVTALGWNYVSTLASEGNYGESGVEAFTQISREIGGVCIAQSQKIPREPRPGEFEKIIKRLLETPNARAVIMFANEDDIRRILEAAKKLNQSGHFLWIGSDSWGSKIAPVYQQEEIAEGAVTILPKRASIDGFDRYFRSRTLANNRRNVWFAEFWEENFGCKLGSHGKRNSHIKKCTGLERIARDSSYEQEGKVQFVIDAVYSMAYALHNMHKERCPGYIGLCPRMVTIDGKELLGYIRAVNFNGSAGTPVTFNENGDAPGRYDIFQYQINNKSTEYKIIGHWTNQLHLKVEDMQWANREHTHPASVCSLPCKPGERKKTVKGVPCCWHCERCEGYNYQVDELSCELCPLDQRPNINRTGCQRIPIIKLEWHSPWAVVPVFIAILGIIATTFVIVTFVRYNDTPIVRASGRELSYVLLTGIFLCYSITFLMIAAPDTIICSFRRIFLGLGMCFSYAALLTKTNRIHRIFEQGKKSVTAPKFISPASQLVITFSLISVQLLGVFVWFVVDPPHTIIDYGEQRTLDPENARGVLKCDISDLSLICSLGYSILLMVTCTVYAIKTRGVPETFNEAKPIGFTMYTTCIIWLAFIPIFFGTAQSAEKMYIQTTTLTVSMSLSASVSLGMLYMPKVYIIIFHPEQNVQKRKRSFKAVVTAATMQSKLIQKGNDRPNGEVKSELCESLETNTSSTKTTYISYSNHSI

SMILES	z-score
COc1ccc(/C=C2\CCn3c2nc2cc(C(=O)O)ccc2c3=O)cc1O	-0.197
CCOC(=O)C1CCCN(C(=O)CSc2nccn2C)C1 (stereo not drawn)	2.87
Cc1ccc(C(=O)NC(=S)/C=C2\N(C)c3ccccc3C2(C)C)cc1	2.66
Cc1cc(C)c2oc(-c3cccc(NC(=O)c4ccc(F)cc4)c3)nc2c1	-0.0725
Cc1cc2nc(-c3ccco3)cc(C(F)(F)F)n2n1	0.0437
O=C(NCCN1CCCCC1)c1ccco1	0.151
CC(C)(C)c1ccc(S(=O)(=O)NC(Cc2ccccc2)C(=O)O)cc1 (stereo not drawn)	0.161
COC(=O)c1cc(OC)c(OC)cc1NC(=S)Nc1cccc(Cl)c1	0.731
Cc1nc2ccccc2cc1C(=O)N/N=C/c1cccs1	-0.0999
CN1CCN(Cc2cc(=O)oc3cc4c(cc23)CCC4)CC1	0.745
CN1C(=S)SC(/[N+]([O-])=C\c2cccs2)C1(C)C (stereo not drawn)	-0.0661
COCCOC(=O)C1=C(C)NC2=C(C(=O)CC(C)(C)C2)C1c1ccc2c(c1)OCO2 (stereo not drawn)	-0.115
Cc1cc(C)nc(/N=C2\NC(=O)CC3C(=O)NCCN23)n1 (stereo not drawn)	-0.12
CC1=NN(c2ccccc2)C(=O)C1C(=O)c1ccccc1 (stereo not drawn)	-0.168
CCc1nn(-c2cc(Cl)ccc2OC)c2c1C(=O)CCC2	-0.275
CC1=NN(C(=O)c2ccc(C)cc2)C(O)(C(F)(F)OC(F)(F)F)C1 (stereo not drawn)	-0.0203
COc1ccc(C(=O)N2CCCc3ccccc32)cc1	-0.672
Clc1ccc(CN2C3=NCCCN3c3ccccc32)cc1	0.436
CCOC(=O)c1sc(Nc2nc3c(F)cccc3s2)cc1C	0.23
COC(=O)c1cc(Cl)c(NC(=O)/C=C/c2ccc(Cl)cc2)cc1OC	-0.0302
CN(C#N)c1nc(Cl)nc(Nc2cccc(Cl)c2)n1	-0.113
COc1cccc(/C=C/C(=O)Oc2ccc(C(=O)c3ccc(F)cc3)cc2)c1	-2.23

SMILES	z-score
Cc1ccc(C(=O)NC(=S)Nc2ccccc2C(F)(F)F)cc1C	5.48 (active)
CCOc1ccc(NC(=O)Nc2ccc(N(C)C(C)=O)cc2)cc1	0.478
COc1cccc(C2C(C#N)=C(N)Oc3c2oc(CO)cc3=O)c1 (stereo not drawn)	-1.28
CCOC(=O)Cc1csc(NC(=S)NC(=O)c2ccccc2C)n1	9.08 (active)
CCCc1cc(-c2n[nH]c(=S)n2Cc2ccccc2)cs1	4.6 (active)
Cc1ccccc1CSCC(=O)Nc1c(C)n(C)n(-c2ccccc2)c1=O	-0.0609
Nc1nonc1C(=O)NCCNCc1cc(Br)ccc1OCc1ccc(F)cc1	0.587
CCn1cc(S(=O)(=O)CC(=O)Nc2ccc(C)cc2)c2ccccc21	-0.393
Cc1nc(NC(=S)NC(=O)c2cccs2)sc1C(=O)N(C)C	-0.329
CCOc1ccc(CCNC(=O)C2CCN(c3nnc(-n4cccc4)s3)CC2)cc1OCC	-1.57
Cc1nn(-c2ccccc2)c(C)c1/C=N/n1c(-c2ccc(Cl)cc2)n[nH]c1=S	0.338
Cc1ccccc1C(=O)Oc1ccc(Br)cc1C(=S)N1CCCC1	-0.342
COc1ccc(NC(=O)/C(=C/c2ccc3c(c2)OCO3)NC(C)=O)cc1	-0.031
CCSc1nnc(NC(=O)C2Cc3ccccc3CN2S(=O)(=O)CC)s1 (stereo not drawn)	0.295
CCc1c(C)n([O-])c2c([n+]1=O)CCC2	0.305
O=C(CN1CCOCC1)Nc1ccc(Oc2ccc(NC(=O)CN3CCOCC3)cc2)cc1	-0.278
Fc1ccc(NC(=S)NN=C2CCCCCC2)cc1	12 (active)
CCc1ccc(NC(=O)c2cnc3n(c2=O)CCS3)cc1	2.53
CCOC(=O)C1CCC(CNCc2ccc(Cl)cc2)CC1 (stereo not drawn)	-1.85
COc1ccc(S(=O)(=O)n2ccc(C)n2)cc1C	-0.988
S=C(NN=C1C2CC3CC(C2)CC1C3)Nc1ccccc1	11.7 (active)
Cc1ccc(OC(=S)Nc2ccccc2)c(C)c1	3.2 (active)

SMILES	z-score
C=C(C)C1CC=C(C)/C(=N/NC(=O)COc2ccccc2Cl)C1 (stereo not drawn)	12.4 (active)
COC(=O)c1ccccc1NC(=O)c1cc(-c2ccc(O)cc2)on1	-0.322
Cc1ccc(OCC(=O)N2CCc3ccccc32)cc1	-0.113
O=S(=O)(Nc1ccc2nc(C(F)(F)F)[nH]c2c1)c1ccccc1	4.74 (active)
COc1ccc(C(=O)CSc2ccc(-c3ccccc3)nn2)cc1	-0.139
Cc1ccc([N+](=O)[O-])cc1NC(=S)NC(=O)c1ccco1	7.69 (active)
COc1cc(OC)cc(C(=O)NC(=S)NNC(=O)Cc2cccs2)c1	2.21
COc1cccc(CN(C)CC(=O)NC(=O)NCc2ccccc2)c1	0.16
O=C1CCCCC(=O)c2ccccc2N1	2.21
COC(=O)c1ccccc1NC(=O)c1cccc(NC(=O)CSCc2ccccc2)c1C	-0.0727
CS(=O)(=O)N1CCN(c2ccccc2NC(=O)c2ccco2)CC1	-0.175
N/C(=N\OC(=O)CCc1ccccc1)c1ccc(Br)cc1	0.12
COc1ccc(OC(C)C(=O)N2CCC(C)CC2)cc1 (stereo not drawn)	0.926
Cc1scc(C(=O)N/N=C/c2ccco2)c1C	-0.0599
O=C1NC(=S)SC1=C1CCCC1	1.36
CCOc1ccc(-c2nnc(NC(=O)CCCOc3cccc(C)c3)o2)cc1	3.62 (active)
NC(=O)C1CCN(CC(=O)Nc2cccc(C(=O)Nc3cccc(C(F)(F)F)c3)c2)CC1	-0.137
COc1cccc(NC(=O)N(CCCN2CCOCC2)C(C)c2cc3ccccc3o2)c1 (stereo not drawn)	-2.21
CNc1c([N+](=O)[O-])cnn1-c1ccc(Cl)cc1Cl	-0.197
COc1ccc(N=Cc2cc3c(cc2O)OC(N)=C(C#N)C3c2ccccc2)cc1 (stereo not drawn)	-1.18
CCC1CCCCN1CCCn1c(=S)[nH]c2ccccc2c1=O (stereo not drawn)	7.04 (active)
CN1CCN(c2ncnc3c2cnn3-c2ccc(Cl)cc2)CC1	0.276

SMILES	z-score
O=C(Nc1ccc(CN2CCOCC2)cc1)c1cc2ccccc2o1	0.834
CCOC(=O)c1c(NC(NC(C)=O)C(Cl)(Cl)Cl)sc2c1CCCC2 (stereo not drawn)	-2.34
O=C(NCc1ccccc1F)c1cccs1	-0.158
CCc1ccc(N2CC(C(=O)Nc3ccc(C)c(S(=O)(=O)N4CCOCC4)c3)CC2=O)cc1 (stereo not drawn)	0.319
O=C(CO/N=C/c1ccccc1O)N1CCc2ccccc21	-0.0476
COc1cc(OC)cc(C(=O)Nc2nc(-c3ccccc3)c(-c3ccccc3)o2)c1	3.64 (active)
CCn1c(SCc2nc3ccccc3c(=O)[nH]2)nc2ccccc2c1=O	-0.672
O=[N+]([O-])c1ccc(NC(=S)NCCc2ccccc2)cc1	2.91
CCN(C(=O)COC(=O)c1cc(NS(=O)(=O)c2ccc(Cl)c([N+](=O)[O-])c2)ccc1O)C1CCCCC1	2
CN(C)CCCNC(=O)c1ccc(-c2nc(-c3ccc(Cl)cc3)cs2)cc1	3.28 (active)
Cn1c(C(=O)NCCCN2CCOCC2)cc2c(=O)n(C)c3ccccc3c21	0.0335
CC(C)c1[nH]nc2c1C(c1cccc(OC(=O)N3CCOCC3)c1)C(C#N)=C(N)O2 (stereo not drawn)	-1.23
Cc1cc(NC(=O)/C=C/c2ccccc2Cl)n(-c2nc3ccccc3[nH]2)n1	0.0437
O=[N+]([O-])c1cccc(C(=Nc2ccc(Cl)cc2)NO)c1	-0.259
CCn1c(SCC(=O)NC(=O)NCc2ccco2)nc2sc(C)c(C)c2c1=O	3.05 (active)
O=C1/C(=C/c2cccnc2)Oc2cc(OS(=O)(=O)c3ccc(Cl)cc3)ccc21	0.0689
CC(=O)N(C)c1nnc(-c2ccccn2)s1	-0.0164
CC(C)COC(=O)CCNc1n[nH]c(=O)[nH]c1=O	0.184
O=C(COc1ccccc1)N1CCc2ccccc21	-0.0743
COc1ccc(C2=CC(=O)OC3(CCCCC3)O2)cc1	-2.37
Cn1c(=O)c2c(nc(NCc3ccc4c(c3)OCO4)n2Cc2ccccc2)n(C)c1=O	-1.09
Cc1nn(CCC#N)c(NC(=O)c2ccc(Cl)cc2Cl)c1P(=O)(Nc1ccc([N+](=O)[O-])cc1)N1CCOCC1 (stereo not drawn)	-0.0204

SMILES	z-score
Cc1cc(N/C(=N\S(=O)(=O)c2ccc(F)cc2F)c2ccccc2)no1	0.0702
Cc1ccsc1/C=N/n1c(-c2ccco2)n[nH]c1=S	0.377
O=C(NC(=S)Nc1ccc2c(c1)OCCO2)c1cccc(Br)c1	0.945
O=C(CN1CCc2ccccc21)NC(=O)NCc1ccco1	0.562
CCOc1ccccc1NC(=O)c1cc(S(=O)(=O)N2CCC3(CC2)OCCO3)ccc1F	-0.432
CCn1c(NC(=O)c2ccc(F)cc2)c2ccccc2nc1=O	0.0383
O=C(O)/C=C/c1cn(-c2ncc(C(F)(F)F)cc2Cl)c2ccccc12	-0.0759
CN1CCN(S(=O)(=O)c2cccc(S(=O)(=O)c3ccc(Cl)cc3)c2)CC1	0.2
CCCCC(=O)Nc1ccc(C(=O)Nc2nc(CC(=O)OCC)cs2)cc1	-0.728
O=C1c2ccccc2NC(c2cccc(Cl)c2)N1N=C1CCCCCC1 (stereo not drawn)	-0.359
C=CCn1c(=NC(=O)c2ccco2)sc2cc(C(=O)OC)ccc21	0.103
C=CCNc1nc(N2CCCC2)nc2ccccc12	2.37
CCNC(=S)N(Cc1ccco1)Cc1cc2cc3c(cc2[nH]c1=O)OCCO3	0.158
CCN1/C(=C2/OC(=S)N(C)C2=O)Sc2ccccc21	1.02
Cc1ccccc1-c1nc(CN2CCC(C(=O)NCCCN3CCOCC3)CC2)c(C)o1	-0.636
CCc1nnc(NC(=O)CSc2nnc(-c3cccnc3)n2CCc2ccccc2)s1	0.167
O=C(/C=C/c1ccc2c(c1)OCCCO2)c1ccccc1O	0.562
COc1ccc(CNC(=O)CCSCc2ccccc2Cl)c(OC)c1	-0.407
COC(=O)c1ccccc1NC(=S)NC(=O)COc1ccccc1	7.01 (active)
Cc1cccc(NC(=O)c2cc(Cl)sc2Cl)c1C	0.0762
